Experimental data taken from PubChem BioAssay AID1159580 (chemical genetic matrix, 2015).
Out of some 5,500 compounds screened, about 2,000 (36%) were called active. Roughly 18% stayed inconclusive and do not appear here. No stated cut-off is given here; in the data, active means normalized growth mostly below about 0.91 (no sharp cut-off); inconclusive means no clear call, values can overlap the other calls; inactive means mostly above about 0.92. This is one part of the list.

Assay: chemical genetic growth profiling, strain panel (AID 1159580);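 further: tested at 20 µM; growth read once vehicle control cultures reached saturation at 30 °C; 1 = growth at the plate median or of vehicle wells; lower values mean less growth of the strain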
Conditions: growth OD

Measured: normalized growth

CCN(CC)CCNC(=O)c1cc(Br)c(N)cc1OC
inactive: S. cerevisiae deletion strains, locus YJR043C, strain POL32, active compounds read low 0.917 | S. cerevisiae deletion strains, locus YJR066W, strain TOR1, active compounds read low 0.933 | S. cerevisiae deletion strains, locus YKL009W, strain mrt4, active compounds read low 0.955 | S. cerevisiae deletion strains, locus YKL068W, active compounds read low 0.989 | S. cerevisiae deletion strains, locus YKL085W, strain MDH1 (second series), active compounds read low 0.993 | S. cerevisiae deletion strains, locus YKL085W, strain MDH1, active compounds read low 0.993 | S. cerevisiae deletion strains, locus YKL160W, strain elf1, active compounds read low 0.985 | S. cerevisiae deletion strains, locus YKL190W, strain CNB1, active compounds read low 0.982 | S. cerevisiae deletion strains, locus YKR001C, strain vps1, active compounds read low 0.984 | S. cerevisiae deletion strains, locus YKR026C, strain gcn3, active compounds read low 0.971 | S. cerevisiae deletion strains, locus YKR091W, strain srl3, active compounds read low 0.99 | S. cerevisiae deletion strains, locus YLL001W, strain dnm1, active compounds read low 1 | S. cerevisiae deletion strains, locus YLL026W, active compounds read low 0.99 | S. cerevisiae deletion strains, locus YLL041C, strain sdh2, active compounds read low 0.98 | S. cerevisiae deletion strains, locus YLR027C, strain aat2, active compounds read low 0.992 | S. cerevisiae deletion strains, locus YLR039C, strain RIC1, active compounds read low 0.974 | S. cerevisiae deletion strains, locus YLR058C, strain SHM2, active compounds read low 0.971 | S. cerevisiae deletion strains, locus YLR102C, strain apc9, active compounds read low 0.991 | S. cerevisiae deletion strains, locus YLR113W, strain HOG1, active compounds read low 1.01 | S. cerevisiae deletion strains, locus YLR221C, strain rsa3, active compounds read low 0.992 | S. cerevisiae deletion strains, locus YLR258W, strain gsy2, active compounds read low 0.991 | S. cerevisiae deletion strains, locus YLR262C, strain YPT6 (second series), active compounds read low 1.02 | S. cerevisiae deletion strains, locus YLR262C, strain YPT6, active compounds read low 0.958 | S. cerevisiae deletion strains, locus YLR268W, strain sec22, active compounds read low 0.983 | S. cerevisiae deletion strains, locus YLR320W, strain mms22, active compounds read low 1.01 | S. cerevisiae deletion strains, locus YLR330W, strain CHS5, active compounds read low 1 | S. cerevisiae deletion strains, locus YLR342W, strain FKS1 (second series), active compounds read low 1.08 | S. cerevisiae deletion strains, locus YLR342W, strain FKS1, active compounds read low 0.991 | S. cerevisiae deletion strains, locus YLR357W, strain rsc2, active compounds read low 0.974 | S. cerevisiae deletion strains, locus YLR370C, strain arc18, active compounds read low 0.994 | S. cerevisiae deletion strains, locus YLR371W, strain rom2, active compounds read low 0.995 | S. cerevisiae deletion strains, locus YLR384C, strain iki3, active compounds read low 0.991 | S. cerevisiae deletion strains, locus YLR418C, strain cdc73, active compounds read low 1.04 | S. cerevisiae deletion strains, locus YML016C, strain PPZ1, active compounds read low 0.994 | S. cerevisiae deletion strains, locus YML032C, strain rad52, active compounds read low 0.968 | S. cerevisiae deletion strains, locus YML120C, strain ndi1, active compounds read low 0.99 | S. cerevisiae deletion strains, locus YML124C, strain tub3, active compounds read low 0.98 | S. cerevisiae deletion strains, locus YMR058W, strain fet3, active compounds read low 0.982 | S. cerevisiae deletion strains, locus YMR078C, strain ctf18, active compounds read low 0.988 | S. cerevisiae deletion strains, locus YMR125W, strain sto1, active compounds read low 0.975 | S. cerevisiae deletion strains, locus YMR129W, active compounds read low 0.986 | S. cerevisiae deletion strains, locus YMR205C, strain PFK2, active compounds read low 1.03 | S. cerevisiae deletion strains, locus YMR223W, strain ubp8, active compounds read low 1.02 | S. cerevisiae deletion strains, locus YMR231W, strain pep5, active compounds read low 1 | S. cerevisiae deletion strains, locus YMR307W, strain GAS1, active compounds read low 1.07 | S. cerevisiae deletion strains, locus YNL067W, strain RPL9B, active compounds read low 0.964 | S. cerevisiae deletion strains, locus YNL071W, strain lat1, active compounds read low 0.987 | S. cerevisiae deletion strains, locus YNL153C, strain GIM3, active compounds read low 0.961 | S. cerevisiae deletion strains, locus YNL183C, strain NPR1, active compounds read low 0.956 | S. cerevisiae deletion strains, locus YNL209W, strain ssb2, active compounds read low 0.988 | S. cerevisiae deletion strains, locus YNL233W, strain BNI4, active compounds read low 0.957 | S. cerevisiae deletion strains, locus YNL248C, strain rpa49, active compounds read low 0.969 | S. cerevisiae deletion strains, locus YNL250W, strain rad50, active compounds read low 0.986 | S. cerevisiae deletion strains, locus YNL271C, strain bni1, active compounds read low 0.988 | S. cerevisiae deletion strains, locus YNL298W, strain CLA4, active compounds read low 0.985 | S. cerevisiae deletion strains, locus YNL307C, strain MCK1, active compounds read low 0.981 | S. cerevisiae deletion strains, locus YNL322C, strain KRE1 (second series), active compounds read low 0.987 | S. cerevisiae deletion strains, locus YNR049C, strain mso1, active compounds read low 0.969 | S. cerevisiae deletion strains, locus YNR052C, strain pop2, active compounds read low 0.992 | S. cerevisiae deletion strains, locus YOL006C, strain TOP1, active compounds read low 0.879 | S. cerevisiae deletion strains, locus YOL012C, strain htz1 1.14 | S. cerevisiae deletion strains, locus YOL147C, strain pex11, active compounds read low 0.989 | S. cerevisiae deletion strains, locus YOR001W, strain rrp6, active compounds read low 0.966 | S. cerevisiae deletion strains, locus YOR061W, strain CKA2, active compounds read low 0.97 | S. cerevisiae deletion strains, locus YOR069W, strain VPS5, active compounds read low 0.992 | S. cerevisiae deletion strains, locus YOR070C, strain gyp1, active compounds read low 0.996 | S. cerevisiae deletion strains, locus YOR080W, strain dia2, active compounds read low 0.975 | S. cerevisiae deletion strains, locus YOR083W, strain WHI5, active compounds read low 0.978 | S. cerevisiae deletion strains, locus YOR106W, strain vam3, active compounds read low 0.992 | S. cerevisiae deletion strains, locus YOR136W, strain idh2, active compounds read low 0.977 | S. cerevisiae deletion strains, locus YOR144C, strain elg1, active compounds read low 0.998 | S. cerevisiae deletion strains, locus YOR184W, strain ser1, active compounds read low 0.987 | S. cerevisiae deletion strains, locus YOR231W, strain MKK1, active compounds read low 0.96 | S. cerevisiae deletion strains, locus YOR265W, strain rbl2, active compounds read low 0.996 | S. cerevisiae deletion strains, locus YOR270C, strain vph1, active compounds read low 1.01 | S. cerevisiae deletion strains, locus YOR290C, strain snf2, active compounds read low 0.956 | S. cerevisiae deletion strains, locus YOR316C, strain cot1, active compounds read low 0.975 | S. cerevisiae deletion strains, locus YPL051W, strain arl3, active compounds read low 0.981 | S. cerevisiae deletion strains, locus YPL078C, strain atp4, active compounds read low 0.975 | S. cerevisiae deletion strains, locus YPL106C, strain sse1, active compounds read low 0.965 | S. cerevisiae deletion strains, locus YPL240C, strain hsp82, active compounds read low 0.98 | S. cerevisiae deletion strains, locus YPL256C, strain CLN2, active compounds read low 0.963 | S. cerevisiae deletion strains, locus YPR119W, strain clb2, active compounds read low 0.99 | S. cerevisiae deletion strains, locus YPR141C, strain kar3, active compounds read low 0.99 | S. cerevisiae deletion strains, locus YPR163C, strain tif3, active compounds read low 0.998 | S. cerevisiae deletion strains, locus YPR167C, strain met16, active compounds read low 0.991 | S. cerevisiae deletion strains, strain wtn01, active compounds read low 1.03 | S. cerevisiae strains, strain wild type, active compounds read low 0.987
